Assay results taken from PubChem BioAssay AID1220 (Sanford-Burnham Center for Chemical Genomics, 2008).
Values joined by “and” are separate entries in the source; they are usually repeats but may differ in a detail not shown here. Equal entries are not always repeated. Hit rate of the full screen: of about 190,000 compounds, about 1,300 (0.68%) were called active. No stated cut-off is given here; in the data, active means inhibition above about 50%; inactive means the rest. What follows is part of a selection rich in actives, with near analogues and random picks from the rest. More than one record can exist for a structure, and the calls need not agree.

Biological target: Mannose-6-phosphate isomerase (Homo sapiens) (UniProt P34949)
Sequence (P34949 whole entry, looked up): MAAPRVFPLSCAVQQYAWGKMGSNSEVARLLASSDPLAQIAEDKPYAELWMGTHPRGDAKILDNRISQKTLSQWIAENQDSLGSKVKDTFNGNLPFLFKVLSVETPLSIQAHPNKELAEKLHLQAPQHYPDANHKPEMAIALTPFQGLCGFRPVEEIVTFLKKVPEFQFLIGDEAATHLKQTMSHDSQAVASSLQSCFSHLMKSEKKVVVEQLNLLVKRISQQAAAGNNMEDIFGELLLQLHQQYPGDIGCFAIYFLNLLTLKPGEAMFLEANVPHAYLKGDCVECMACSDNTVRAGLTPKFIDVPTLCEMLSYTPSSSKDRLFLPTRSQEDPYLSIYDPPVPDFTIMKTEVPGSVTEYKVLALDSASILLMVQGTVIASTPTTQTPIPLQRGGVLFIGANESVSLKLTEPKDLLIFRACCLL
Experiment: MPI inhibition at elevated mannose 6-phosphate – biochemical, fluorescence intensity, high mannose 6-phosphate, primary screen (AID 1220)
Details: recombinant PMI enzyme, coupled fluorescence intensity; at 20 µM; stronger effect = higher value

Row | SMILES | inhibition
1 | CCN(CC)c1ccc(/C=C2\C(=O)NC(=O)N(CC3CCCO3)C2=O)cc1 (stereo not given) | -4.6% (inactive)
2 | CCCCNC(=O)c1c(N)n(CCCOC)c2nc3ccccc3nc12 | 40.9% (inactive)
3 | COCCNC(=O)c1c(N)n(CCC(C)C)c2nc3ccccc3nc12 | 34.1% (inactive)
4 | CCOP(=O)(OCC)C(O)c1ccc(OC)c(OC)c1 (stereo not given) | 2.3% (inactive)
5 | COc1ccc(N=C(C)c2c(O)n(C)c(=O)n(C)c2=O)c(OC)c1 | -2.6% (inactive)
6 | O=C(NC(C(Cl)Cl)N1CCOCC1)c1ccccc1 (stereo not given) | -6.2% (inactive)
7 | CCN(CC)c1ccc(N=Cc2c(O)n(-c3ccc(Cl)cc3)c(=O)[nH]c2=O)cc1 | 39.5% (inactive)
8 | C=CCn1c(O)c(C=Nc2ccc(N(CC)CC)cc2)c(=O)[nH]c1=O | 4% (inactive)
9 | CC(C)Oc1cccc(C(=O)C2CCCN(Cc3ccon3)C2)c1 (stereo not given) | 4% (inactive)
10 | C=CCn1c(O)c(C(CC)=Nc2cc(OC)ccc2OC)c(=O)[nH]c1=O | 55.7% (active)
11 | O=C1C=Cc2ccccc2C1=O | 75.2% (active)
12 | Nc1c(C(=O)NCCCc2ccccc2)c2nc3ccccc3nc2n1Cc1cccs1 | 17.4% (inactive)
13 | OC1(c2cccnc2)CC2CCC(C1)N2Cc1nnnn1Cc1ccccc1 (stereo not given) | -8.1% (inactive)
14 | COc1cc(CN2CCCC(C(=O)c3sccc3C)C2)cc(Cl)c1O (stereo not given) | 14% (inactive)
15 | CCCCCn1c(=O)c(C(=O)Nc2ccncc2)c(O)c2ccccc21 | -5.5% (inactive)
16 | COc1ccc(N2C(=O)NC(=O)/C(=C\c3ccc([N+](=O)[O-])s3)C2=O)cc1 | -53.3% (inactive)
17 | COc1cc(/C=C2\C(=O)NC(=O)N(c3ccccc3)C2=O)cc(OC)c1O | 13% (inactive)
18 | Cc1ccccc1OP(N)(=O)Oc1ccccc1C | 3% (inactive)
19 | O=C1C(=O)c2cccc3cccc1c23 | 44.3% (inactive)
20 | CN(CCOc1ccc(C=C2C(=O)NC(=O)NC2=O)cc1)c1ccccn1 | -5.1% (inactive)
21 | O=C(NC(=O)N1CCC2(CC1)OCCO2)c1ccc(Cl)cc1 | 11.1% (inactive)
22 | CCC(=O)N1c2ccc(S(=O)(=O)CCC(=O)N3CCC4(CC3)OCCO4)cc2CC1C (stereo not given) | -5.2% (inactive)
23 | Cc1cccc(C)c1NC(=O)c1cccn(Cc2ccc3c(c2)OC(F)(F)O3)c1=O | 9.6% (inactive)

Row | SMILES | inhibition
24 | COc1cc2c(cc1O)CC1c3c(cc(O)c(OC)c3-2)CCN1C (stereo not given) | 52.5% (active)
25 | O=C(Nc1ccc2c(c1)OCO2)c1cn(Cc2ccc(F)cc2)nn1 | 12.6% (inactive)
26 | CCC(C)NC(=O)CN1C(=O)CN=C(c2ccccc2)c2ccccc21 (stereo not given) | -11.3% (inactive)
27 | COc1ccccc1NC1=NCCS1 | -1% (inactive)
28 | COc1ccccc1NC1(C#N)CCCCC1 | 38.8% (inactive)
29 | CCOCCCn1c(N)c(C(=O)Nc2sc3c(c2C(=O)OC)CCCC3)c2nc3ccccc3nc21 | 62.1% (active)
30 | CC(C)CCn1c(N)c(C(=O)NCc2cccs2)c2nc3ccccc3nc21 | 59.5% (active)
31 | COc1ccc(CN2CCCC(C(=O)c3sccc3C)C2)cc1O (stereo not given) | 1.4% (inactive)
32 | CCc1cccc(C)c1NC(=S)N1CC2CC(C1)c1cccc(=O)n1C2 (stereo not given) | -3.9% (inactive)
33 | CCC(=Nc1ccc(OC)cc1OC)c1c(O)[nH]c(=O)[nH]c1=O | 30.1% (inactive)
34 | O=[N+]([O-])c1ccc(N2CCCCC2)c2ncccc12 | 72.6% (active)
35 | CCC(C)OC(=O)c1c(N)n(Cc2cccs2)c2nc3ccccc3nc12 (stereo not given) | 8.2% (inactive)
36 | CCC(CO)Nc1ccc([N+](=O)[O-])c2cccnc12 (stereo not given) | 38.6% (inactive)
37 | CCN(CC)c1ccc(N=Cc2c(O)n(CCC3=CCCCC3)c(=O)[nH]c2=O)cc1 | 58.1% (active)
38 | O=C(N/N=C/c1c(O)n(CCc2ccc(F)cc2)c(=O)[nH]c1=O)c1ccncc1 | 53% (active)
39 | CCOc1ccccc1-n1c(O)c(C=Nc2ccc(N(CC)CC)cc2)c(=O)[nH]c1=O | 59.3% (active)
40 | O=[N+]([O-])c1ccc(N2CCCCCC2)c2ncccc12 | 63.7% (active)
41 | CCN(CCNc1ccc([N+](=O)[O-])c2cccnc12)S(=O)(=O)c1ccccc1 | 8.2% (inactive)
42 | NCCNc1ccc([N+](=O)[O-])c2cccnc12 | 51.1% (active)
43 | CCOP(=O)(OCC)C(c1ccccc1)N(C)C=O (stereo not given) | 1.8% (inactive)
44 | COc1ccc(CCn2c(O)c(C=NCc3ccc4c(c3)OCO4)c(=O)[nH]c2=O)cc1OC | 8.6% (inactive)
45 | O=[N+]([O-])c1ccc(NCCO)c2ncccc12 | 35.9% (inactive)
46 | CCOc1ccccc1-n1c(O)c(C=NCCCN(CC)CC)c(=O)[nH]c1=O | -2.3% (inactive)

Row | SMILES | inhibition
47 | Cc1cc(OCC(=O)Nc2c(C)n(C)n(-c3ccccc3)c2=O)c2c3c(c(=O)oc2c1)CCC3 | 10.1% (inactive)
48 | CCN1CCN(Cc2cc(Br)cc(OC)c2O)CC1 | 18% (inactive)
49 | O=C(c1ccc2c(c1)OCO2)C1CCCN(CC2CCCCC2)C1 (stereo not given) | 12.9% (inactive)
50 | Cc1ccnc(-n2c(-c3ccco3)nc3ccccc3c2=O)c1 | 16.7% (inactive)
51 | O=C(NCCCN1CCOCC1)C(Cl)(Cl)Cl | -7.8% (inactive)
52 | CN(C)C(=O)Oc1ccc(-c2nnco2)cc1 | 2.3% (inactive)
53 | Cc1cc(OCc2nn[nH]n2)c2c3c(c(=O)oc2c1)CCCC3 | -9.2% (inactive)
54 | COc1cc2c(cc1OC)-c1c(OC)c(OC)cc3c1[C@H](C2)N(C)CC3 | -16.2% (inactive)
55 | O=c1[nH]c(=O)n(Cc2ccccc2Cl)c(O)c1C=Nc1ccc(F)cc1 | 13.7% (inactive)
56 | C=CCn1c(O)c(C(C)=Nc2cc(OC)ccc2OC)c(=O)[nH]c1=O | 13% (inactive)
57 | Cc1ccc(-n2c(O)c(/C=N/N3CCOCC3)c(=O)[nH]c2=S)cc1 | 29% (inactive)
58 | COCCCn1c(N)c(C(=O)NCCC(C)C)c2nc3ccccc3nc21 | 63.7% (active)
59 | COc1ccc(CCn2c(O)c(/C=N/NC(=O)c3ccncc3)c(=O)[nH]c2=O)cc1OC | -12.8% (inactive)
60 | O=C(NC[P+](=O)O)OCc1ccccc1 | -7% (inactive)
61 | O=C(CN1CC(c2ccccc2)CC1=O)Nc1cccc(F)c1 (stereo not given) | 3.7% (inactive)
62 | COC(=O)CNC(=O)c1cn(CCC#N)nc1-c1ccc(F)cc1 | -0.2% (inactive)
63 | CN1CCN(c2ccc([N+](=O)[O-])c3cccnc23)CC1 | 63.5% (active)
64 | CC(O)CNc1ccc([N+](=O)[O-])c2cccnc12 (stereo not given) | 52.2% (active)
65 | COc1cc(CN2CCCC(C(=O)c3sccc3C)C2)cc(OC)c1O (stereo not given) | 65.3% (active)
66 | CCCOC(=O)c1c(N)n(Cc2cccs2)c2nc3ccccc3nc12 | -0.8% (inactive)
67 | CN(C)[C@@H]1C(=O)C(C(N)=O)=C(O)[C@@]2(O)C(=O)C3=C(O)c4c(O)cccc4[C@@](C)(O)[C@H]3[C@H](O)[C@@H]12 | 52.6% (active)
68 | COC(=O)CC1=C(C(=O)OC)C2(C(=O)Nc3c(C)cccc32)C(C#N)=C(N)O1 (stereo not given) | 4.4% (inactive)
69 | CC(=NCCN1CCCCC1)c1c(O)n(-c2ccc(Cl)cc2)c(=O)[nH]c1=O | 2.8% (inactive)

Row | SMILES | inhibition
70 | CC(C)[C@H]1C(=O)N2CCC[C@H]2[C@]2(O)O[C@](NC(=O)[C@@H]3C=C4c5cccc6[nH]cc(c56)C[C@H]4N(C)C3)(C(C)C)C(=O)N12 | 0.6% (inactive)
71 | CC1CN(c2ccc([N+](=O)[O-])cc2Cl)CCN1 (stereo not given) | 49.1% (inactive)
72 | COc1cc(/C=N/NP(=S)(c2ccccc2)c2ccccc2)ccc1O | 4.4% (inactive)
73 | O=[N+]([O-])c1ccc(N2CCNCC2)cc1N1CCCCC1 | 9.9% (inactive)
74 | CNC(=O)Oc1cccc(-c2cn3cc(OC(=O)NC)ccc3n2)c1 | 54.4% (active)
75 | CN1CCN(c2ccc(S(=O)(=O)C(F)(F)F)cc2[N+](=O)[O-])CC1 | -6.1% (inactive)
76 | Cc1nonc1OCCNCCNc1ccc([N+](=O)[O-])c2cccnc12 | 39% (inactive)
77 | CCN(CC)c1ccc(N=Cc2c(O)n(Cc3ccccc3)c(=O)[nH]c2=O)cc1 | 13.5% (inactive) and 50.6% (active)
78 | COc1ccc(OC)c(N2C(=O)NC(=O)/C(=C/c3ccc([N+](=O)[O-])s3)C2=O)c1 | 56.6% (active)
79 | O=C(N/N=C/c1c(O)n(CCc2ccccc2)c(=O)[nH]c1=O)c1ccncc1 | -28.2% (inactive)
80 | CC(C)C[C@H]1C(=O)N2CCCC2[C@]2(O)O[C@](NC(=O)[C@@H]3C=C4c5cccc6[nH]cc(c56)CC4N(C)C3)(C(C)C)C(=O)N12 (stereo not given in full) | 48.1% (inactive)
81 | CN1CN=C(N[N+](=O)[O-])N(Cc2ccco2)C1 | -10.4% (inactive)
82 | O=C(c1cc(-c2ccccc2)on1)N1CCC2(CC1)OCCO2 | -0.7% (inactive)
83 | O=C(COC(=O)Cc1ccccc1)Nc1ccc(Cl)cn1 | -6.1% (inactive)
84 | CCOc1cc(C2C(C#N)=C(N)Oc3c2c(=O)oc2ccccc32)ccc1OC(=O)c1cccs1 (stereo not given) | 2.8% (inactive)
85 | CCN1CCN(c2cc(N3CCCC3)c([N+](=O)[O-])cc2F)CC1 | 25.4% (inactive)
86 | CN1CCN(c2c(C#N)c(C(F)(F)F)nn2C)CC1 | -13.8% (inactive)
87 | Cc1ccc(O)c(CN2CCN(c3ccccc3)CC2)c1 | 4.3% (inactive)
88 | COc1cc2c(cc1OC)-c1c(OC)c(OC)cc3c1C(C2)N(C)CC3 (stereo not given) | 39.3% (inactive)
89 | CC(=O)c1ccc(OC(NC(=O)c2ccco2)C(Cl)(Cl)Cl)cc1 (stereo not given) | 7.7% (inactive)
90 | CCN(CC)C(=O)c1ccc(N2C(=O)C3CC=C(Cl)CC3C2=O)cc1 (stereo not given) | -1.5% (inactive)
